Hits are enriched below; roughly 21% of the tested compounds scored in any of these assays.
Pf growth 48h = Primary qHTS for delayed death inhibitors of the malarial parasite plastid, 48 hour incubation; Potency, µM (highest dose often 28.7 µM), inactives show top-dose activity change, negative = inhibition, most hits filed as inhibitors; AID 504832, 2011; P. falciparum luciferase growth in erythrocytes, 48 h; actives 5.9% (n = 310,000); further: potency means the concentration at half of the fitted maximal effect; on the % scale 0 is the no-effect control and ±100 the full control effect
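Luciferase-expressing parasites in RBCs, 2% Hct / 0.1% parasitemia final; RPMI 1640 + 0.5% Albumax; 37 C, 5% CO2, one generation; luminescence read-out, lower signal = inhibition.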
Shiga inhibitor = A qHTS for Small Molecule Inhibitors of Shiga Toxin; actives 9.2% (n = 290,000); AID 2315, 2010; Vero cells, Shiga toxin protein synthesis inhibition reporter; inhibition, % at 38.7 µM; in the data active means inhibition mostly above about 28%, no sharp cut-off; inactive means mostly below about 43%; further: 0% is about no effect
CHX counter = Cycloheximide Counterscreen for Small Molecule Inhibitors of Shiga Toxin; cell reporter, cycloheximide protein synthesis inhibition counterscreen; actives 12% (n = 300,000); AID 2314, 2010; max response, %; in the data active means max response mostly above about 13%, no sharp cut-off; inactive means mostly below about 14%; further: read at 38.3 µM for the half of the compounds with a filed dose; 0% is about no effect
Pf growth 96h = Primary qHTS for delayed death inhibitors of the malarial parasite plastid, 96 hour incubation. P. falciparum luciferase reporter growth, 96 h. Potency, µM (top dose mostly 28.7 µM), inactives show top-dose activity change, negative = inhibition, usual class: inhibitors. actives 6.9% (n = 320,000); further: potency means the concentration at half of the fitted maximal effect; on the % scale 0 is the no-effect control and ±100 the full control effect
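Two parasite generations (96 h, 37 C, 5% CO2) of compound exposure in infected erythrocytes (0.05% parasitemia, 2% hematocrit). Luciferase-reporter P. falciparum; decreased luminescence indicates inhibited growth, aimed at apicoplast-acting delayed death.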
NS1 inh = qHTS Assay for Inhibitors of Influenza NS1 Protein Function; Potency, µM (highest dose often 46.1 µM), for the others: at the highest dose activity, positive = more growth; AID 2326, 2010; actives 0.4% (n = 270,000); calls by dose curve; further: potency means the concentration at half of the fitted maximal effect; actives are rising curves; nearly all actives have a fitted effect of over 50% in size
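Growth recovery, yeast-based: influenza A NS1 expressed in S. cerevisiae causes slow growth, and suppressors are detected by OD600. The parent strain without NS1 is used as positive control.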
* = called active by the depositor; i = inactive; ? = inconclusive; · = not tested or not shown; [ ] = dose if it differs, or a comment. Unless noted, the call rests on the fitted dose curve; in most records, active means well fitted inhibition curve with a large enough effect; inconclusive means small, poorly fitted or top-dose-only effect, or another doubt; inactive means no such curve, though single readings can be large or run the other way.

SMILES | Pf growth 48h | Shiga inhibitor | CHX counter | Pf growth 96h | NS1 inh
CCOc1ccc(NC(=S)Nc2cc(C)[nH]n2)cc1 | 40% | 62* | 27* | -6%[5.75 µM] | 0%
CCn1ccnc1CNC(=O)C1CCC(=O)N(Cc2cccc(C(F)(F)F)c2)C1 (stereo not given) | 6% | -6 | -3 | -92% | 1%
Cc1ccc(NC(=O)COC(=O)C(CC(C)C)N2C(=O)C3CC=CCC3C2=O)c(C)c1 (stereo not given) | 21% | -11 | -7 | ? | -3%
Clc1ccccc1CN(Cc1ccccc1)C(c1cccs1)c1nnnn1C1CCCC1 (stereo not given) | ? | -1 | 7 | ? | -13%
COc1ccc(S(=O)(=O)NC2CCCC2)cc1Cl | 13% | 18 | 3 | 66% | -9%
Cc1ccccc1S(=O)(=O)/N=C(/c1ccccc1)N1CCOCC1 | -12% | -3 | -2 | ? | -2%
COc1ccc(OC)c(C(=O)c2coc3ccc(O)c(CN(C)C)c23)c1 | 4% | -4 | -1 | 11% | 5%
C=CCc1c(C)nc2cc(-c3ccc(C)cc3)[nH]n2c1=O | 67% | 72* | 54* | 0% | 15%
Cc1ccccc1C1CC(=O)Oc2ccc(O)cc21 (stereo not given) | · | i | -3 | · | ·
Cc1cc(C)n(C(=O)CCC2COc3ccccc3O2)n1 (stereo not given) | 34% | 35 | 11* | ? | -7%
COc1ccc(-c2nc(-n3c(C)c(C(C)=O)c(C(C)=O)c3C)sc2C)cc1 | ? | -8 | 8 | -1% | -41%
N#CCCN(Cc1ccccc1)C(=O)Nc1ccc2c(c1)CCO2 | -3% | 18 | 3 | 4% | 4%
C[C@H](CCC(=O)O)[C@H]1CC[C@@H]2[C@H]3[C@@H](C[C@@H](O)[C@]21C)[C@]1(C)CC[C@H](O)C[C@@H]1C[C@@H]3O | -13% | · | · | -17% | 0%
O=C(CC1C(=O)NCCN1Cc1ccccc1C(F)(F)F)NC1CCCCC1 (stereo not given) | 5% | -5 | -3 | 10% | 10%
COc1ccc(C2c3ccc4ccccc4c3Oc3ncn(CCCN(C)C)c(=N)c32)cc1 (stereo not given) | 1.7µM* | -11 | -7 | 1.7µM* | 6%
O=C(CCCN1C(=O)/C(=C/c2ccc(F)cc2)SC1=S)NCCCn1ccnc1 | ? | -5 | 10 | 9.3µM* | 3%
N#C/C(=C\C1CC=CCC1)c1nc2ccccc2[nH]1 (stereo not given) | 8.3µM* | 48 | 27* | · | -83%
CCCCC(=O)/C=C/n1c(=S)oc2ccccc21 | 35% | 44* | 35* | 47% | -31%
Cc1nn(CC2CC2)c(=O)n1-c1ccccc1 | 61% | 3 | 1 | 94% | ·
CCC(C)Oc1cccc(C(=O)Nc2ccccc2N2CCOCC2)c1 (stereo not given) | 10µM* | 13 | 2 | 2% | -40%
COC(=O)C(=Cc1ccc(-c2ccsc2C(=O)OC)o1)C(=O)OC | -9% | 45* | 38* | -15% | -1%
O=C(CSc1n[nH]c(=O)n1Cc1ccco1)N1CCOCC1 | 37% | -6 | 16* | 1% | 0%
COc1ccc(S(=O)(=O)N2CCOCC2)cc1NC(=O)CSc1nnc2c(n1)[nH]c1ccccc12 | ? | -10 | 4 | ? | 8%
Cc1cc(NCCCN2CCOCC2)n2ncc(-c3ccccc3)c2n1 | 55% | 78* | 56* | ? | -3%
O=C1C=C(c2ccccc2)OC(=O)C1C(=O)c1ccccc1 (stereo not given) | -5% | 14 | -2 | ? | -38%
SMILES | Pf growth 48h | Shiga inhibitor | CHX counter | Pf growth 96h | NS1 inh
CCc1ccc(CCC(=O)Nc2ccc(Br)cc2)o1 | 1% | · | 3 | ? | -48%
CCOC(=O)c1c(C2CCN(C(=O)OCC)CC2)nc2ccccn12 | · | 4 | -7 | 5.2µM* | -107%
Cc1cc2ccccc2nc1SCC(=O)NC1CCCC1 | 6% | -25 | -1 | 11% | -4%
Cc1cccc(NC(=O)C23CCC(C)(C2Br)C3(C)C)c1 (stereo not given) | 31% | -3 | -1 | 0% | -27%
COc1ccccc1N(CC(=O)N1CCC(C(N)=O)CC1)S(=O)(=O)c1ccccc1 | 13% | -2 | -6 | 6% | 6%
CCOC(=O)c1c(S(=O)(=O)NCC(=O)Nc2cc(C)ccn2)c(C)n(C)c1C | ? | 42 | 13* | -11% | 2%
CC(C)(C)OC(=O)NCc1ccc(CNC(=O)c2nc[nH]c2C(=O)N2CCN(c3ccccc3)CC2)cc1 | 13µM* | · | · | -27% | ·
Cc1ccc(S(=O)(=O)N2CCN(C(=O)N(C)C)CC2)cc1 | 6% | -22 | 1 | ? | -3%
